Laboratory results taken from PubChem BioAssay (NCATS).
Values without a mark were called inactive. Results filed as inconclusive are left out. Calls of active or inactive are those of the source. Unless noted, calls come from the whole dose curve; as a rule, active = well fitted curve in either direction with a large enough effect (not every such curve was filed as active); inconclusive = small, poorly fitted or top-dose-only effect, or another doubt; inactive = flat fitted curve, though single readings scatter.

What was measured:
[1] = AP1 Signaling Pathway (AID 357); conditions: ME-180 AP-1-bla reporter, EGF-induced, beta-lactamase ratio, 5 h; at 17.2 µM (top of the series) unless noted;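 note: ME-180 reporter cells stimulated with EGF at its EC50 level; % is set by controls: 0 for no effect and ±100 for the full control effect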
Summary of the method: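 Modulation of EGF-driven AP-1 transcription was assessed with a beta-lactamase reporter in ME-180 cells. Compound and EC50 EGF were co-incubated 5 hours at 37 °C before 2.5-hour CCF4 loading at room temperature and dual-emission reading.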

[2] = NFAT Signaling Pathway (AID 444); conditions: Jurkat NFAT-bla M1, carbachol, beta-lactamase ratio, 5 h; at 17.2 µM (top of the series) unless noted;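 note: carbachol stimulus at about its EC50 of 1 µM final; % is set by controls: 0 for no effect and ±100 for the full control effect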
Summary of the method: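 Jurkat cells with NFAT-driven β-lactamase reporter and co-expressed M1 receptor, stimulated with carbachol (final 1 uM, ~EC50), compound titration, 5 h at 37 °C. CCF4 loaded 1 h at RT; 460/530 nm ratio gave %activity and AC50.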

[3] = Stat Signaling Pathway (AID 446); conditions: ME-180 SIE beta-lactamase reporter, IL-6 stimulated, 5 h; at 17.2 µM (top of the series) unless noted;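 note: ME-180 cervical cancer cells given 40 pM IL-6 alongside compound; SIE-controlled beta-lactamase reporter measured as 460/530 nm FRET emission ratio; % is set by controls: 0 for no effect and ±100 for the full control effect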
Summary of the method: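 Screening format detects activators and inhibitors alike: ME-180 SIE-bla cells stimulated at 40 pM IL-6 for 5 hrs with compound, then dual-emission beta-lactamase read at 405 nm excitation.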

[4] = molecular target: Glucocorticoid receptor (Homo sapiens) (UniProt P04150); assay: GR-GFP Redistribution (AID 450;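 active = compounds whose dose series gives a full or clear partial fitted curve of increased nuclear translocation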; note: potency is the fitted concentration of half-maximal effect)
[5] = qHTS Assay for Identification of Small Molecule Agonists for Hypoxia Response Element Signaling Pathway (AID 914; active = well fitted activation curve with a large enough effect in the signal ratio, with a control signal flat, not every such curve was filed as active; the % refers to the signal ratio; note: % of control where 0% means no effect); conditions: ME-180 (cervical carcinoma) HRE-bla reporter, beta-lactamase ratio, CoCl2, 17 h; activation: hits give high values
Summary of the method: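 Reporter activity (beta-lactamase, CCF4 460nm/530nm ratio) in HRE-bla ME-180 cells is recorded after 17 h compound exposure with EC50 CoCl2 at 37 degrees Celsius. AC50 values come from titration data.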

Sequence of Glucocorticoid receptor (Homo sapiens) (P04150 whole entry, looked up): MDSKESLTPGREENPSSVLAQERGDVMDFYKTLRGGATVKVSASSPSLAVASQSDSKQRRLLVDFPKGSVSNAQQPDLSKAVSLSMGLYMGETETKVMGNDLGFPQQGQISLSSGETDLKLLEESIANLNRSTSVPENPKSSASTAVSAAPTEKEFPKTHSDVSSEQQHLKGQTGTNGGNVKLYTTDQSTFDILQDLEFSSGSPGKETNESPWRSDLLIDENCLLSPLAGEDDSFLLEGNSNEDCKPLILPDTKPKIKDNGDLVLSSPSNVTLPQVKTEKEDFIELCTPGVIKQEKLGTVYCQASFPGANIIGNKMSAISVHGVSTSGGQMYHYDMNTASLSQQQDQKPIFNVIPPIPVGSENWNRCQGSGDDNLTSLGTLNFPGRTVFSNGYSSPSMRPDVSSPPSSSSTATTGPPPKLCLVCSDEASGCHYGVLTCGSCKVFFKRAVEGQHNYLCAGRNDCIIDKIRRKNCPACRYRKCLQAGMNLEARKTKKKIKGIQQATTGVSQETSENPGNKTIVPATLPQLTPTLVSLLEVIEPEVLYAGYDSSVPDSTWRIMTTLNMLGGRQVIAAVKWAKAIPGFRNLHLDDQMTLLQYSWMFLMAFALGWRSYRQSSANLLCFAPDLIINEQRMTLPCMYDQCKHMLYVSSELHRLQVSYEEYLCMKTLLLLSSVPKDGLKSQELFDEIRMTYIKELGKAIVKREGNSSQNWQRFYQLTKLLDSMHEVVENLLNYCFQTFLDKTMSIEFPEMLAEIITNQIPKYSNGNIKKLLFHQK

Structure (SMILES) | activity change, negative = inhibition [1] [%] | activity change, negative = inhibition [2] | activity, negative = inhibition [3] [%] | Potency [4] [µM] | activation [5] [%]
Cn1c(=O)c2c(nc(Oc3ccc4c(c3)OCO4)n2Cc2ccc(F)cc2)n(C)c1=O | 28.8 | 2.74% | 6.83 | > 20.6 | -23.2
O=C1c2ccccc2C(=O)N1CC1c2ccccc2CCN1C(=O)N1CCOCC1 (stereo not given) | -3.7 | -0.0702% | 1.92 | > 20.6 | 4.7
CC(C)C1Cc2c(C#N)c(N)n(C)c(=S)c2CO1 (stereo not given) | -4.25 | -23.6% | 4.22 | > 20.6 | -0.94
Cc1ccc(-c2n[nH]c(=O)c3ccccc23)cc1S(=O)(=O)NCCN1CCOCC1 | 1.31 | -9.43% | 1.81 | > 20.6 | -17.3
COCCNc1nc2c(c(=O)n(Cc3ccc(OC)cc3)c(=O)n2C)n1C | -10.1 | -7.8% | -12.3 | > 20.6 | -9.75
CCSC(SCC)[C@H](O)[C@@H](O)[C@H](O)[C@H](O)CO | -0.356 | 8.22% | 10.1 | > 20.6 | 9.48
C=CCc1cccc(/C=N/c2ncn[nH]2)c1O | -5.91 | -19.8% | 5.03 | > 20.6 | 26.2
CCN(CC)CCNc1nc2c(c(=O)[nH]c(=O)n2C)n1CCOc1ccccc1 | -3.03 | -7.16% | 8.2 | > 20.6 | 0.547
O=C(O)CC(NC(=O)COc1ccc(Cl)cc1Cl)C(=O)O (stereo not given) | 7.75 | 6.45% | 1.25 | > 20.6 | 3.63
O=C(c1ccc(=O)oc1)N1CCN(C(c2ccccc2)c2ccccc2)CC1 | 26.4 | -101% (active) | -15.5 | > 20.6 | 9.9
COc1ccc(C2C(C(C)=O)=C(O)C(=O)N2c2nccs2)cc1OC (stereo not given) | -6.01 | 21.8% | 3.64 | > 20.6 | -13.7
CN(C=C1C(=O)CC(C)(C)CC1=O)CCN1CCNCC1 | 19.5 | -19.2% | 4.61 | > 20.6 | -4.98
O=C1C2ON(c3ccccc3)C(c3cccnc3)C2C(=O)N1c1ccc(Cl)c(Cl)c1 (stereo not given) | -4.98 | 16% | -9.39 | > 20.6 | 2.42
COC(=O)C1=C(N)Oc2cc(C)oc(=O)c2C1c1ccncc1 (stereo not given) | -9.84 | 4.62% | 0.284 | > 20.6 | 12.2
COC(=O)C(NC(C)=O)(Nc1ccc(Br)cn1)C(F)(F)F (stereo not given) | 0.568 | 3.2% | -10.2 | > 20.6 | 3.3
CC(C)OC(=O)C(CC(=O)O)NCc1ccccc1 (stereo not given) | -7.38 | 10.6% | 5.04 | > 20.6 | 19.8
CCOc1ccc(-c2nnc3sc(-c4ccccc4OC)nn23)cc1 | 18 | -19.8% | 5.75 | > 20.6 | -10.9
Cn1c(NCCCO)nc2c1c(=O)n(Cc1ccccc1F)c(=O)n2C | -2.43 | 8.23% | -2.21 | > 20.6 | -5.37
CC(C)COc1ccc(C(=O)NC(CC(C)C)C(=O)O)cc1 (stereo not given) | -2.73 | -7.69% | 3.82 | > 20.6 | 11.5
COc1ccc(C(=O)OC(C)CN2CCN(C)CC2)cc1OC (stereo not given) | 4.78 | -6.37% | 11.6 | > 20.6 | 7.74
COc1cc(NC2=CC(=O)CC(C)(C)C2)cc(OC)c1OC | 7.47 | -11.1% | 15.1 | > 20.6 | -12.9
CN(Cc1ccccc1)Cc1c[nH]c2ccccc12 | 15.6 | -28.7% | 7.69 | > 20.6 | -19.8
